Test results reported in PubChem BioAssay.
A number with no mark means an inactive call. Activity calls are given as the source filed them. Unless noted, no stated cut-off is given here; in the data, active means inhibition above about 36%; inactive means the rest.

Experiments:
[1] = system: transactivating tegument protein VP16 (Human herpesvirus 1); assay: compounds suppressing VP16-driven luciferase signal – cell-based, luminescence, single concentration, counter-screen for SRC2 inhibitor project (AID 652007); conditions: cell-based VP16 transactivation luciferase reporter, at 8.9 µM, active compounds read high
[2] = target: Nuclear receptor coactivator 2 (Homo sapiens) (UniProt Q15596); assay: inhibition of GAL4-SRC2 driven luciferase expression – cell-based, luminescence, HEK293, triplicate, confirmation (AID 652008;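 active means mean inhibition above 46.5%, the solvent-only control mean plus 3 SD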;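 further: 0% = DMSO-treated cells and 100% = Gossypol at 36 µM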); conditions: HEK293 GAL4-SRC2 luciferase reporter, at 8.9 µM, active compounds read high
Chain of Nuclear receptor coactivator 2 (Homo sapiens) (Q15596 whole entry, looked up, the tested form may be a part): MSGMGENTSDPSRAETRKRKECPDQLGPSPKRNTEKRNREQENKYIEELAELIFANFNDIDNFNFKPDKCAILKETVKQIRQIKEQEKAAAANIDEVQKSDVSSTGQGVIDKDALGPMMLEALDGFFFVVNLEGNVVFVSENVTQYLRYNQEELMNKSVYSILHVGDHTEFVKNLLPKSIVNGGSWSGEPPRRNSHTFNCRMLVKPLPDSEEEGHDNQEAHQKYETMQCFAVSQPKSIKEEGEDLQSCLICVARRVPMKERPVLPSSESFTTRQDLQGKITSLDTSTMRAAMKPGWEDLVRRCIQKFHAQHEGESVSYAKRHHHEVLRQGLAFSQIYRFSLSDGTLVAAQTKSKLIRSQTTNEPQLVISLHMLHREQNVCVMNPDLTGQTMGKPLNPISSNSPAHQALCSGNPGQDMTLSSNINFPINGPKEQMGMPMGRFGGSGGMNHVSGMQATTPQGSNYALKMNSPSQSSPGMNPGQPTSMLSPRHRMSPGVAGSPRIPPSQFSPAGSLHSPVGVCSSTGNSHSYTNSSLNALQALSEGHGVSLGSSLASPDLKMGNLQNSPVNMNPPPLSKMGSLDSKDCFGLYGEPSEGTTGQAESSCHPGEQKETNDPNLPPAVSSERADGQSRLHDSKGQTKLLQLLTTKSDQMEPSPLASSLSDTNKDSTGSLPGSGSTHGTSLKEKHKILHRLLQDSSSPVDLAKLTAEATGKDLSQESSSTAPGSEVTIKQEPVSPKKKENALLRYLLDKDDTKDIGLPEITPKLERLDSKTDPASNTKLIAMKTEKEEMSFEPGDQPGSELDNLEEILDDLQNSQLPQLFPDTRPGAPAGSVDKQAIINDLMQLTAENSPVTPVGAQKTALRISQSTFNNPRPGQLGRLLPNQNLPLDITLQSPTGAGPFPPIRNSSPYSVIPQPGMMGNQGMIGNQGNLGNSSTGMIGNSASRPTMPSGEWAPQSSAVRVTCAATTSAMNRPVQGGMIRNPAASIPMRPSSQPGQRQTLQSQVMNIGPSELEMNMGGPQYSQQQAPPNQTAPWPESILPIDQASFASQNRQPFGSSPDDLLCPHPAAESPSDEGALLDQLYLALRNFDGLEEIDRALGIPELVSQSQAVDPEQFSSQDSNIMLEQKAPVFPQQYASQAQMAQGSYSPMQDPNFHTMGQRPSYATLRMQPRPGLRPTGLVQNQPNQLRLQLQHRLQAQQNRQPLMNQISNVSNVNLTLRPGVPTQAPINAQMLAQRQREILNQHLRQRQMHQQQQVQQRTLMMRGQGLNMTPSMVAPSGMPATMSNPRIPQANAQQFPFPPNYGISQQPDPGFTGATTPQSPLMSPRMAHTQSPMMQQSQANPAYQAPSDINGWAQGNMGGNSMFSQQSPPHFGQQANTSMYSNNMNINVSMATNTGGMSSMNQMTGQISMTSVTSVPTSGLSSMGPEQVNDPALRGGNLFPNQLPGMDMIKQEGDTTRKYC

SMILES | inhibition [1] | inhibition [2]
C=CCOc1ccccc1CN1CCC(Cc2ccccc2)CC1 | 8.57% | -13.5%
CCOc1ccccc1N1CCN(C(=O)c2cc(-c3cc(OC)ccc3OC)nc3ccccc23)CC1 | -6.34% | 14.4%
CC1=CC(C)(C)Nc2ccc(OC(=O)C(C)N3C(=O)c4ccccc4C3=O)cc21 (stereo not given) | -33.8% | 20.7%
Cc1cc(C(=O)CN2C(=O)C(=O)N(Cc3ccccc3)C2=O)c(C)n1-c1ccc2c(c1)OCCO2 | -14.1% | -36%
CSc1nnc(NC(=O)c2nc(S(=O)(=O)Cc3ccc(C)cc3)ncc2Cl)s1 | 36.7% (active) | 55.7% (active)
CC(C)(C)c1ccc(/C=C/C(=O)NCCCN2CCOCC2)cc1 | -13.2% | 4.98%
CCOc1ccc(/C=C/c2c([N+](=O)[O-])c(=O)n(C)c(=O)n2C)cc1 | 7.01% | 2.26%
CCOc1ccc(-n2cc(C(=O)NCc3ccco3)c3cc(OC)c(OC)cc3c2=O)cc1 | 2.87% | -7.4%
CC(C)=C1C2CCC1C1C(=O)N(c3nccs3)C(=O)C21 (stereo not given) | 12.1% | 6.16%
O=C(CSCCO)Nc1ccc(C23CC4CC(CC(C4)C2)C3)cc1 | -57.7% | 41.9%
Cc1ccc(C)c(NC(=O)COc2coc(CN3CCc4ccccc4C3)cc2=O)c1 | -2.11% | 22.7%
O=[N+]([O-])c1cccc(NC(=S)Nc2nc(-c3ccc(Cl)cc3Cl)cs2)c1 | -15.8% | 9.75%
C[C@@H]1C[C@@H]2O[C@H]2CCCCC(=O)Cc2cc(O)cc(O)c2C(=O)O1 | 53.1% (active) | 28.7%
CCC1CCCCN1S(=O)(=O)c1ccc(NC(=O)c2nc(S(C)(=O)=O)ncc2Cl)cc1 (stereo not given) | 96.7% (active) | 72.7% (active)
O=C(COC(=O)CCCOc1ccc(Cl)cc1Cl)NCc1ccccc1 | 0.2% | 15.4%
O=C(O)CCCCCCCCCCC1CCC(O)C1O (stereo not given) | 20.8% | 65.3% (active)
CS(=O)(=O)c1ccc(Cl)c(NC(=O)c2cccc(-n3cnnn3)c2)c1 | -11.3% | -13.4%
COc1cc(Nc2nc(-c3ccccc3)c3cc(C)ccc3n2)cc(OC)c1OC | 6.86% | 10.7%
O=C(CCCN1C(=O)/C(=C/c2ccccc2Cl)SC1=S)NCCCN1CCOCC1 | 33.6% | 45.9%
COc1ccc(CN2CCN(Cc3ccc(C(F)(F)F)cc3)CC2)cc1 | 10.7% | 22.6%
COc1cc(N(C(C)=O)c2ccc(O)cc2)c2ncccc2c1 | 1.2% | 2.41%
COc1cccc(CNC(=O)C2CCN(S(=O)(=O)c3ccc(F)cc3)CC2)c1 | 16.3% | -10.1%
COc1cc2[nH]c(=O)n(CCCCCC(=O)NCCCN3CCCC3=O)c(=O)c2cc1OC | 7.78% | -9.47%

SMILES | inhibition [1] | inhibition [2]
CCOC(=O)C1(Cc2ccccc2)CCN(Cc2ccnc3ccccc23)CC1 | -2.44% | 14.6%
CC(OC(=O)C1=COCCO1)C(=O)Nc1ccc(Cl)cn1 (stereo not given) | -6.28% | -20.4%
Cc1c(CCC(=O)N[C@@H](CC(C)C)C(=O)O)c(=O)oc2cc3oc4c(c3cc12)CCCC4 | 37.5% (active) | 69.8% (active)
Cc1nn(-c2ccccc2)c(N2CCCC2)c1/C=N/NC(=O)c1cccc(S(=O)(=O)Nc2ccc(Cl)cc2)c1 | -8.85% | -16.7%
O=C(NC1CCCC1)C(c1ccccc1)n1c(CSCCOc2ccccc2)nc2ccccc21 (stereo not given) | 47.1% (active) | 80.3% (active)
Cn1nnnc1Sc1ncnc2scc(-c3cccc(C(F)(F)F)c3)c12 | 36.9% (active) | 52.3% (active)
Cc1cccc(Nc2nc(NCc3ccco3)c3ccccc3n2)c1 | 25.1% | 33.9%
COc1cccc(N2CCN(C(=O)c3ccc(CS(=O)c4ccc(Cl)cc4)o3)CC2)c1 (stereo not given) | 19.7% | 14.5%
Fc1ccc(CNC2CCN(Cc3ccccc3)CC2)cc1 | 7.5% | -3.44%
O=C(NCCCN1CCN(c2ccccc2)CC1)C1CCCN(c2ncnc3c2nc2n3CCCCC2)C1 (stereo not given) | 6.18% | -21.6%
COC(=O)CCCNC(=O)CCc1nnc(-c2ccc(-c3ccccc3)cc2)o1 | 34% | 62.8% (active)
CCN1C=CC(=C2C(=O)c3ccccc3C2=O)C=C1 | 42.3% (active) | 58.6% (active)
O=C(Cc1ccc(-c2ccccc2)cc1)NNC(=S)NCc1ccco1 | -22.3% | -9.18%
CC(C)c1ccccc1NC(=O)COC(=O)CCN1C(=O)/C(=C\C=C\c2ccccc2)SC1=S | 45.2% (active) | 77.6% (active)
Cc1nn(Cc2ccc(C(=O)NC(C)(C)C)o2)c(C)c1Br | 5.83% | 17.8%
Cc1ccc(NC(=O)C2CCN(C(=O)c3ccccc3C)CC2)nc1 | -5.97% | -11.5%
CCOC(=O)C1CCN(S(=O)(=O)c2ccc(NC(=O)OC)cc2)CC1 | -1.65% | -1.21%
CCCC(O)(CCC)C(=O)NN(C(=O)CCl)c1ccccc1 | 8.55% | 30.1%
NC(Cc1ccc(Cl)cc1)c1csc(NC(=O)NCC2CCCCC2)n1 (stereo not given) | -2.01% | 3.16%
CCOc1ccc(-n2c(C)nc3cc(C(=O)NCC4CCCO4)ccc32)cc1 (stereo not given) | -16.6% | -3.58%
O=C(O)CCC(=O)Nc1ccc(NC(=O)c2ccc(Cl)cc2Cl)c(Cl)c1 | -5.8% | -2.71%
COc1cc(OC)cc(C(=O)NCC2CCN(C(=O)C(=O)c3cccs3)CC2)c1 | 18.9% | 18%
